According to the supplement of paper PMC10849652:
Of roughly 7,900 targets only a part is listed; those with a hit were picked by preference. About 0.6% of all pairs of compound and target were hits.

Experiments:
Assay in all cases: log2 fold change, soluble protein after heating vs DMSO (PISA); higher = thermal stabilisation; K562 cells, 10 uM, 30 min; active = over 0.2 and 3.5 SD of the protein, either way, in both replicates (recomputed)
ZEB2 = ZEB2 (UniProt O60315)
Method in brief: (§1)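 Thermal stability values are relative to control samples and come from duplicates. They are expressed as log2 fold changes. For measurement, K562 cells (2×10^6 cells/mL) received 10 μM compound for 30 min, and aliquots were heated for 3 min over 48°C-58°C, pooled, and extracted at 4°C in PBS with 0.5% NP-40. Soluble protein, the supernatant after 21,000xg for 90 min, was quantified by TMTpro 16plex LC-MS/MS with equalised channel sums.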

ZER1 = ZER1 (UniProt Q7Z7L7)
Method in brief: as §1

ZFAND5 = ZFAND5 (UniProt O76080)
Method in brief: as §1

ZFAND6 = ZFAND6 (UniProt Q6FIF0)
Method in brief: as §1

ZFP91 = ZFP91 (UniProt Q96JP5)
Method in brief: as §1

ZFPL1 = ZFPL1 (UniProt O95159)
Method in brief: as §1

ZMAT2 = ZMAT2 (UniProt Q96NC0)
Method in brief: as §1

ZMYM1 = ZMYM1 (UniProt Q5SVZ6)
Method in brief: as §1

ZMYM3 = ZMYM3 (UniProt Q14202)
Method in brief: as §1

ZNF143 = ZNF143 (UniProt P52747)
Method in brief: as §1

ZNF217 = ZNF217 (UniProt O75362)
Method in brief: as §1

ZNF239 = ZNF239 (UniProt Q16600)
Method in brief: as §1

ZNF277 = ZNF277 (UniProt Q9NRM2)
Method in brief: as §1

ZNF511 isoform 1 = ZNF511 isoform 1 (UniProt Q8NB15)
Method in brief: as §1

ZNF579 = ZNF579 (UniProt Q8NAF0)
Method in brief: as §1

ZNF580 = ZNF580 (UniProt Q9UK33)
Method in brief: as §1

ZNF609 = ZNF609 (UniProt O15014)
Method in brief: as §1

ZNF622 = ZNF622 (UniProt Q969S3)
Method in brief: as §1

ZRANB2 = ZRANB2 (UniProt O95218)
Method in brief: as §1

ZNF512 = ZNF512 (UniProt Q96ME7)
Method in brief: as §1

Measured: log2 fold change

ZNF277, sequence (Q9NRM2 whole entry, looked up): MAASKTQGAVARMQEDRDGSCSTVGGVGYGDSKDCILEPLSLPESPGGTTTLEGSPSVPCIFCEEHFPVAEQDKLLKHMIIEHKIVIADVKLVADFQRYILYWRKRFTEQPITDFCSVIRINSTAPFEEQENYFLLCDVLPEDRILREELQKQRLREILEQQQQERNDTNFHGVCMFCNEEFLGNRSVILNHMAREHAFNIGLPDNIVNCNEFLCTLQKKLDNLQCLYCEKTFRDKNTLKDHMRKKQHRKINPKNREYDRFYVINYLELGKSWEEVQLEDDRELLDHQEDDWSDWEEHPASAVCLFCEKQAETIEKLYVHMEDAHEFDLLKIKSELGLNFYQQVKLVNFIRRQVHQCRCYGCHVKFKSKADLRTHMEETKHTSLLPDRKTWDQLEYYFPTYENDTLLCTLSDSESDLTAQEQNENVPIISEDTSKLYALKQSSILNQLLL
ZNF217, sequence (O75362 whole entry, looked up): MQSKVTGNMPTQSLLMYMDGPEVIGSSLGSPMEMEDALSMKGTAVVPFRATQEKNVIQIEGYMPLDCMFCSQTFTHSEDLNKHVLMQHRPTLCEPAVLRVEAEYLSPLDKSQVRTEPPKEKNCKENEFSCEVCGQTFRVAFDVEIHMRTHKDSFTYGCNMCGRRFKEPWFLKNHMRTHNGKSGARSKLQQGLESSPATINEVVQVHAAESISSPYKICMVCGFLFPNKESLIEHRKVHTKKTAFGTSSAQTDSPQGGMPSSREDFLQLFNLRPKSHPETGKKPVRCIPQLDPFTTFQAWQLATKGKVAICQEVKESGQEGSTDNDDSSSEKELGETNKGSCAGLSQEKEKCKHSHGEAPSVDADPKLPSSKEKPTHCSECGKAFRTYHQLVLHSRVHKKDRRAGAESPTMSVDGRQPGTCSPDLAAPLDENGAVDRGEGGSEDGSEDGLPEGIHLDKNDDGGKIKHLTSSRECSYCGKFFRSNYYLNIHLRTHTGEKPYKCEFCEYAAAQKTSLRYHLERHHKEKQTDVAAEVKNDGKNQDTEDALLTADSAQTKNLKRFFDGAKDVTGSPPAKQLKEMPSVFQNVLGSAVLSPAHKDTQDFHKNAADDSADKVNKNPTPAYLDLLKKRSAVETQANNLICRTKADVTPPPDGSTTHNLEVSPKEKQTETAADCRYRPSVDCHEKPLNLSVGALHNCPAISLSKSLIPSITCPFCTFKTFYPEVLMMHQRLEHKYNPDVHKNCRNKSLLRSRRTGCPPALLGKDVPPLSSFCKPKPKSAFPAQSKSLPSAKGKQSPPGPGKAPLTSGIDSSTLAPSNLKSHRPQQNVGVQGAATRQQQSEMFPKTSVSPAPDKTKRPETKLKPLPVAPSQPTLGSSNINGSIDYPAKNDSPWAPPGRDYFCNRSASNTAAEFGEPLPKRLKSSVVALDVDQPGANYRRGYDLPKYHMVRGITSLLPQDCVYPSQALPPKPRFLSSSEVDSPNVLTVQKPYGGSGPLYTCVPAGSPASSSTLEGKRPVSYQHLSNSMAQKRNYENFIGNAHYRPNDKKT
ZNF239, sequence (Q16600 whole entry, looked up): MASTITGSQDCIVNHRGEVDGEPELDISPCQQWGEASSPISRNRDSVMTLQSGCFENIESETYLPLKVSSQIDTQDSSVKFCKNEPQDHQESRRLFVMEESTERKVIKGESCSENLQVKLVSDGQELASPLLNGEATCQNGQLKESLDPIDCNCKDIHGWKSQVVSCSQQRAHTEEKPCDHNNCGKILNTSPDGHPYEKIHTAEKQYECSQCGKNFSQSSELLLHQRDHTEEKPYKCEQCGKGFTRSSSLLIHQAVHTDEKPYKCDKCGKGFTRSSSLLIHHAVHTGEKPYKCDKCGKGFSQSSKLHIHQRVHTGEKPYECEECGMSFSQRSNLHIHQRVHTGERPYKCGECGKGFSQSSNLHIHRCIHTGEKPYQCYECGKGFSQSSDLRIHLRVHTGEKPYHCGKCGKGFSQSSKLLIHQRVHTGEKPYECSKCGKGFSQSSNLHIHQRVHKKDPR
ZER1, sequence (Q7Z7L7 whole entry, looked up): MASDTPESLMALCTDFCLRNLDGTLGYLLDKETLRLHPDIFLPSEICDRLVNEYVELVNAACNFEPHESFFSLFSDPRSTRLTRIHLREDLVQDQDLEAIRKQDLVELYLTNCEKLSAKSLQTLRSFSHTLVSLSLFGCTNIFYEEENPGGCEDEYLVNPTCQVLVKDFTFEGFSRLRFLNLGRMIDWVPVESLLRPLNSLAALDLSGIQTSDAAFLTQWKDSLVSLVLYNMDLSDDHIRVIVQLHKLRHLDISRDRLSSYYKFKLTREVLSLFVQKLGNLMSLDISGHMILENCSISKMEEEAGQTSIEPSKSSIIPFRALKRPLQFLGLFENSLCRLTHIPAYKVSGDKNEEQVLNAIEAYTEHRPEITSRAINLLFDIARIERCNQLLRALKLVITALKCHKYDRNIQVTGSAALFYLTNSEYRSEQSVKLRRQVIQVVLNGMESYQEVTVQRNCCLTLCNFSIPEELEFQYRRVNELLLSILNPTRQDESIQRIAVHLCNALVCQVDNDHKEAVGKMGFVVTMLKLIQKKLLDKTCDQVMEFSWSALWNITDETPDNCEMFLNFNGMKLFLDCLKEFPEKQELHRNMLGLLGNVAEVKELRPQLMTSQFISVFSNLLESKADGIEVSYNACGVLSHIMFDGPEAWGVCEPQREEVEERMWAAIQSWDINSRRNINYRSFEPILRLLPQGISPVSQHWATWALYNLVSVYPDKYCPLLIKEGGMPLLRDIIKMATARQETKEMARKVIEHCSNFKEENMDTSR
ZFAND6, sequence (Q6FIF0 whole entry, looked up): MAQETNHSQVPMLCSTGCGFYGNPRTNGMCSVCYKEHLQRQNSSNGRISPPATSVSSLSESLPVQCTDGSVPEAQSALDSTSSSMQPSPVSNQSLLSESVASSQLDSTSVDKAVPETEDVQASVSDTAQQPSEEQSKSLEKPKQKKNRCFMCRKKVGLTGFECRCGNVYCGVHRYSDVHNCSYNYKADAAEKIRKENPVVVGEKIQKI
ZMYM1, sequence (Q5SVZ6 whole entry, looked up): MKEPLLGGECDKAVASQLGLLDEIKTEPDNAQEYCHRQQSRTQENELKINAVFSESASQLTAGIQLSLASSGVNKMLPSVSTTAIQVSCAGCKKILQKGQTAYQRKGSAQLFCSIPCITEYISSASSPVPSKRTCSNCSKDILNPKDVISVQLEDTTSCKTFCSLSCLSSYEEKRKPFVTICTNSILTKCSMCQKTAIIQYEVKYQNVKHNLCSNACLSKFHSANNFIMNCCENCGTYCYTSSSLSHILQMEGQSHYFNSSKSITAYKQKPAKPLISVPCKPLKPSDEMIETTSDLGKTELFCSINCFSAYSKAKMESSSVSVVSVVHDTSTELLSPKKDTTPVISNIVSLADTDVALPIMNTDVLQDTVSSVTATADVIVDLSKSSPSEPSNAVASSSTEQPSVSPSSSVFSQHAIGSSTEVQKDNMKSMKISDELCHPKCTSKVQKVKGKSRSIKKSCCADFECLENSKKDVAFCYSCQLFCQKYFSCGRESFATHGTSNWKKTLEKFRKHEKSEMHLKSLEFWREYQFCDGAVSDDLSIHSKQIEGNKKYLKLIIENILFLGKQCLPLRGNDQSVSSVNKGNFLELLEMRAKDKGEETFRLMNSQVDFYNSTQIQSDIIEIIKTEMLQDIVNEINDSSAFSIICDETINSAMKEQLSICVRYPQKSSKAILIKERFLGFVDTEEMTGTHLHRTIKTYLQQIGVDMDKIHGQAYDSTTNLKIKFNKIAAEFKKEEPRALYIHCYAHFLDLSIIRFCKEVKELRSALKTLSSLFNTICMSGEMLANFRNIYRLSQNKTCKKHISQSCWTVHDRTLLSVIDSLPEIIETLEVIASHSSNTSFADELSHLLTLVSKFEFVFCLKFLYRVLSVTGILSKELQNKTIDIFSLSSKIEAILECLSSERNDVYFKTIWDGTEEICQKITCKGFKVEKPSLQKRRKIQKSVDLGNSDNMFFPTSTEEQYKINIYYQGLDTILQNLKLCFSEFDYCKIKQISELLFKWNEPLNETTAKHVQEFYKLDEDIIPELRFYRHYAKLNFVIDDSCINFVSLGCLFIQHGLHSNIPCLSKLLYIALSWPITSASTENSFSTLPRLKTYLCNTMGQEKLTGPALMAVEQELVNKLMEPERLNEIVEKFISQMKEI
ZNF512, sequence (Q96ME7 whole entry, looked up): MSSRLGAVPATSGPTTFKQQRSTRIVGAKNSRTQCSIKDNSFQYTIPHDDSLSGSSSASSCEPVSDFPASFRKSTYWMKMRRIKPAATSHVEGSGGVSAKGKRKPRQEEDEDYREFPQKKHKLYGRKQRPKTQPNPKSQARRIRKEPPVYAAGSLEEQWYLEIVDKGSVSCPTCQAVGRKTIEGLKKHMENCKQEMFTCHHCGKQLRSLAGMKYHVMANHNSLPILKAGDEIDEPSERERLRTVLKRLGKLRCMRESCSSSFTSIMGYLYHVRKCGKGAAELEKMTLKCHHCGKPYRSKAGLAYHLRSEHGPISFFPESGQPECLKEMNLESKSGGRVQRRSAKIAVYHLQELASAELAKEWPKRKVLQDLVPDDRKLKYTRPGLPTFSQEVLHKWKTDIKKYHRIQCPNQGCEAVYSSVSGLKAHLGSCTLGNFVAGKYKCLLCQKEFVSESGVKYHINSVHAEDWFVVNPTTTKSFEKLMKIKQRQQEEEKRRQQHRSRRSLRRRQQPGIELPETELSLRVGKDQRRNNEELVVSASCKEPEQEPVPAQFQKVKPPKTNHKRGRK
ZNF580, sequence (Q9UK33 whole entry, looked up): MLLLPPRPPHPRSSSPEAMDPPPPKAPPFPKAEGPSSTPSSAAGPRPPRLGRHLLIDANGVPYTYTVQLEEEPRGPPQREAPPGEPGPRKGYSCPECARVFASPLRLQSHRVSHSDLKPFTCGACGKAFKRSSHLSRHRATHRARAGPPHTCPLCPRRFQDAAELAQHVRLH
ZMAT2, sequence (Q96NC0 whole entry, looked up): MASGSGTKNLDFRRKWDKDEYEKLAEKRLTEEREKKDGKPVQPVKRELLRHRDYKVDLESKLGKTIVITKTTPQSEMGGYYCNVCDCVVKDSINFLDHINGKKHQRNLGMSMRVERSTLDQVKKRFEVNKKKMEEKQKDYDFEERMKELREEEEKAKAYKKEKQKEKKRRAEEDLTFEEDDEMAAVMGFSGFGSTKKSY

CNC(=O)c1ccc(Nc2ncc(C(F)(F)F)c(NCc3nccnc3N(C)S(C)(=O)=O)n2)cc1 [defactinib]
active: ZMYM1 0.558
inactive: ZEB2 0.019 | ZER1 0.027 | ZFAND5 0.085 | ZFAND6 -0.045 | ZFP91 0.054 | ZFPL1 -0.083 | ZMAT2 -0.014 | ZMYM3 -0.013 | ZNF143 -0.171 | ZNF217 -0.145 | ZNF239 -0.014 | ZNF277 0.161 | ZNF511 isoform 1 -0.128 | ZNF579 0.019 | ZNF580 -0.099 | ZNF609 -0.046 | ZNF622 0.057 | ZRANB2 -0.046

FC(F)(F)c1ccc(/C=C/c2nc(COc3ccc(CCCCn4ccnn4)cc3)co2)cc1 [mubritinib]
inactive: ZEB2 -0.114 | ZER1 0.044 | ZFAND5 0.099 | ZFAND6 0.017 | ZFP91 -0.076 | ZFPL1 -0.007 | ZMAT2 0.049 | ZMYM1 -0.081 | ZMYM3 -0.072 | ZNF143 0.094 | ZNF217 0.08 | ZNF239 -0.483 | ZNF277 0.192 | ZNF511 isoform 1 -0.06 | ZNF512 -0.122 | ZNF579 0.031 | ZNF609 0.019 | ZNF622 0.004 | ZRANB2 -0.02

NC1(c2ccc(-c3nc4ccn5c(=O)[nH]nc5c4cc3-c3ccccc3)cc2)CCC1
inactive: ZEB2 -0.127 | ZER1 0 | ZFAND5 0.019 | ZFAND6 0.056 | ZFP91 0.144 | ZFPL1 0.058 | ZMAT2 0.043 | ZMYM1 0.215 | ZMYM3 -0.036 | ZNF143 -0.023 | ZNF217 -0.045 | ZNF239 -0.253 | ZNF277 0.107 | ZNF511 isoform 1 -0.039 | ZNF512 0.151 | ZNF579 -0.061 | ZNF609 0.018 | ZNF622 -0.019 | ZRANB2 0.046

O=C(O)c1ccc2c(c1)nc(Nc1cccc(Cl)c1)c1ccncc12 [silmitasertib]
inactive: ZEB2 -0.001 | ZER1 0.028 | ZFAND5 -0.03 | ZFAND6 -0.018 | ZFP91 0.086 | ZFPL1 0.003 | ZMAT2 0.028 | ZMYM1 0.255 | ZMYM3 -0.012 | ZNF143 0.023 | ZNF217 -0.073 | ZNF239 0.29 | ZNF277 0.105 | ZNF511 isoform 1 0.076 | ZNF512 0.234 | ZNF579 -0.016 | ZNF609 0.02 | ZNF622 -0.058 | ZRANB2 0.018

Fc1ccc(Cl)cc1-c1nc(Nc2ccncc2)c2nccnc2n1
inactive: ZEB2 -0.099 | ZER1 -0.022 | ZFAND5 0.003 | ZFAND6 -0.05 | ZFP91 0.007 | ZFPL1 0.101 | ZMAT2 0.018 | ZMYM1 -0.057 | ZMYM3 -0.012 | ZNF143 -0.058 | ZNF217 0.168 | ZNF239 -0.333 | ZNF511 isoform 1 -0.03 | ZNF512 0.086 | ZNF579 -0.002 | ZNF609 -0.302 | ZNF622 0.038 | ZRANB2 0.041
active: ZNF277 -0.765

CCCS(=O)(=O)Nc1ccc(F)c(C(=O)c2c[nH]c3ncc(Cl)cc23)c1F
inactive: ZEB2 0.123 | ZER1 -0.001 | ZFAND5 -0.058 | ZFAND6 0.002 | ZFP91 -0.041 | ZFPL1 0.006 | ZMAT2 -0.008 | ZMYM1 -0.006 | ZMYM3 0.016 | ZNF143 0.063 | ZNF239 -0.02 | ZNF277 0.028 | ZNF511 isoform 1 0.014 | ZNF579 -0.085 | ZNF580 0.069 | ZNF609 0.036 | ZNF622 0.023 | ZRANB2 -0.02
active: ZNF217 0.688

Cc1ncc(-c2ccnc(Nc3ccc(S(C)(=O)=O)cc3)n2)n1C(C)C
inactive: ZEB2 -0.05 | ZER1 0.058 | ZFAND5 -0.099 | ZFAND6 -0.031 | ZFP91 -0.035 | ZFPL1 -0.01 | ZMAT2 -0.027 | ZMYM1 -0.033 | ZMYM3 -0.009 | ZNF143 0.074 | ZNF217 -0.046 | ZNF239 0.275 | ZNF277 0.017 | ZNF511 isoform 1 0.015 | ZNF512 -0.072 | ZNF579 -0.054 | ZNF609 -0.102 | ZNF622 0.013 | ZRANB2 -0.027

NCC(=O)Nc1ccc(-n2nc(C(F)(F)F)cc2-c2ccc3c(ccc4ccccc43)c2)cc1
inactive: ZEB2 -0.343 | ZER1 0.03 | ZFAND5 0.103 | ZFAND6 0.061 | ZFP91 0.036 | ZFPL1 0.027 | ZMAT2 0.016 | ZMYM1 0.336 | ZMYM3 0.073 | ZNF143 -0.047 | ZNF217 -0.081 | ZNF239 -0.027 | ZNF277 -0.148 | ZNF511 isoform 1 -0.005 | ZNF579 0.085 | ZNF580 -0.038 | ZNF609 -0.076 | ZNF622 -0.016 | ZRANB2 0.067
